This passage reports activation results from PubChem BioAssay AID504700 (The Scripps Research Institute Molecular Screening Center, 2011).

Hit rate of the full screen: of about 340,000 compounds, about 270 (0.079%) were called active.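 How the source made its calls: active means activation above a cutoff set at the mean over all compounds plus 3 SD (cut at about 18% in these data); inactive means the rest.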 The entries come from a sample that favours actives as a whole.

The target of this assay is cAMP-dependent protein kinase catalytic subunit beta (Homo sapiens) + cAMP-dependent protein kinase type II-beta regulatory subunit (Homo sapiens) (UniProt P22694+P31323). The assay is described as follows: compounds dissociating PKAc from R2B subunit – biochemical, fluorescence polarization, Cy5-IP20, human, primary screen (AID 504700).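 Further: higher means more holoenzyme dissociation and a rise in polarization.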 Conditions: PKA-R2B holoenzyme dissociation, at 11.4 µM, stronger effect = higher value, 0% DMSO only, 100% 113 µM cGMP, R2B truncated from residue 108, S112A mutant. Background: In fluorescence polarisation assays a small probe gives low polarisation when free and higher when bound to something large.
cAMP-dependent protein kinase catalytic subunit beta (Homo sapiens) + cAMP-dependent protein kinase type II-beta regulatory subunit (Homo sapiens), sequence (P31323 whole entry, looked up, other chains not shown, the tested form may be a part): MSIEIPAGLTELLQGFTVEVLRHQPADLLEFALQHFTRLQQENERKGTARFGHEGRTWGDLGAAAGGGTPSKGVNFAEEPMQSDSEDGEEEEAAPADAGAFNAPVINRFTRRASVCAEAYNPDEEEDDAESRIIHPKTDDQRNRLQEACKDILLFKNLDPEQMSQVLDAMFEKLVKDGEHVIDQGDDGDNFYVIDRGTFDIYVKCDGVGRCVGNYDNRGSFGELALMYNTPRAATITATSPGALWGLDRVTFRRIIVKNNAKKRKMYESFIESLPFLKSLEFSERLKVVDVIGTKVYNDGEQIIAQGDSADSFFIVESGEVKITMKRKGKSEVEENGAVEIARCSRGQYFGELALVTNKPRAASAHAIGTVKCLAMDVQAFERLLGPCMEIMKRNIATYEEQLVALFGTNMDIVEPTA
On to `O=C(OCC(=O)N1CCCCCC1)c1cccc(Cl)c1Cl`, for which the activation was -0.23% (inactive).
Then `CCOc1cc(/C=N/NC(=O)c2ccncc2)cc(Br)c1O`, with -1.34% (inactive); and `O=NN(CCCl)C(=O)NCCc1cccc[n+]1[O-]`, with -9.83% (inactive); and `O=C(COC(=O)CCc1c[nH]c2ccccc12)Nc1cccc(Cl)c1`, with 1.73% (inactive).
Under `O=C(CNC(=O)c1ccco1)OCC(=O)c1ccccc1` stands 3.42% (inactive); under `O=C(NCCc1cccc(F)c1)C1CC(O)CN1C(=O)Nc1ccccc1` (stereo unspecified), -8.6% (inactive).
Then `COc1ccc(C(=O)OCC(=O)Nc2cc(C)on2)cc1F`, with 1.88% (inactive); and `O=C(Nc1cc(F)ccc1F)c1ccc2c(=O)n3c(nc2c1)CCC3`, with 0.72% (inactive); and `C[C@@H]1CN([C@@H](C)CO)C(=O)CCCn2nncc2CO[C@@H]1CN(C)S(=O)(=O)c1ccc(-c2ccccc2)cc1`, with 8.61% (inactive).
`C[C@H]1CN([C@@H](C)CO)S(=O)(=O)c2ccc(-c3cccc(F)c3)cc2O[C@@H]1CN(C)C`: the activation is -5.98% (inactive).
Regarding `CNC(=O)C1CN(C(=O)c2cccc(S(=O)(=O)N3CCc4ccccc43)c2)c2ccccc2O1` (stereo unspecified), the activation is 1.53% (inactive).
Under `CCN(CC)C(=O)C1=C(C)N(Cc2ccc(F)cc2)C(=O)C(CC(=O)NCc2cccc3ccccc23)C1` (stereo unspecified) stands 1.37% (inactive).
For `CCN1C(=O)[C@H]2[C@@H](c3ccccc3)N[C@]3(CCCN(Cc4ccc(C)cc4)C3=O)[C@H]2C1=O`, the activation is 0.79% (inactive).
Under `COc1ccc(N(CC(=O)NCc2ccc(F)cc2)C(=O)CCC(=O)Nc2nccs2)cc1` stands -12.4% (inactive); under `CCCCN1C(=O)C(CC(=O)NC(c2ccccc2)c2ccccc2)CC(C(=O)N2CCOCC2)=C1C` (stereo unspecified), -5.21% (inactive); under `C[C@@H]1CN([C@@H](C)CO)C(=O)CCCn2cc(nn2)CO[C@H]1CN(C)S(=O)(=O)c1ccc(-n2cccn2)cc1`, -4.5% (inactive).
Take `COc1ccc2nc(-c3ccccn3)ccc2c1`: the activation was -2.17% (inactive).
Under `COc1ccc(C(=O)N/N=C(\C)CC(=O)Nc2ccc(Cl)cn2)cc1` stands -4.03% (inactive); under `COc1ccc(C/C(C)=N/NC(=O)c2ccncc2)cc1`, 18.7% (active).
Then `COc1ccc(CN2C(=O)C(CC(=O)NCCN3CCOCC3)CC(C(=O)N(C(C)C)C(C)C)=C2C)cc1` (stereo unspecified), with -6% (inactive).
Then `O=S(=O)(NCCc1ccccc1)c1ccccc1`, with -0.17% (inactive).
